From PubChem BioAssay AID1159580 (chemical genetic matrix, 2015)
The whole screen tested about 5,500 compounds, of which about 2,000 (36%) were called active. About 18% were inconclusive and are not listed. The list shows a part of the results. Unmarked numbers belong to inactive results. No stated cut-off is given here; in the data, active means normalized growth mostly below about 0.91 (no sharp cut-off); inconclusive means no clear call, values can overlap the other calls; inactive means mostly above about 0.92.

Experiment: chemical genetic growth profiling, strain panel (AID 1159580);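 further: tested at 20 µM; growth read once vehicle control cultures reached saturation at 30 °C; 1 = growth at the plate median or of vehicle wells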
Settings: S. cerevisiae deletion strains, growth OD

For `COC(=O)c1cnn(-c2c(Cl)cccc2Cl)c1C=C(C#N)C#N`, the normalized growth (locus YAR019C, strain CDC15, stronger effect = lower value) was 0.939, the normalized growth (locus YBL105C, strain PKC1, stronger effect = lower value) was 0.957 and the normalized growth (locus YBR135W, strain CKS1, stronger effect = lower value) was 0.954. For the same molecule, the normalized growth (locus YBR136W, strain MEC1, stronger effect = lower value) was 0.952, the normalized growth (locus YBR160W, strain CDC28, stronger effect = lower value) was 0.955 and the normalized growth (locus YDL017W, strain CDC7, stronger effect = lower value) was 0.953. For the same molecule, the normalized growth (locus YDL028C, strain MPS1, stronger effect = lower value) was 0.946, the normalized growth (locus YDL101C, strain DUN1, stronger effect = lower value) was 0.944 and the normalized growth (locus YDL108W, strain KIN28, stronger effect = lower value) was 0.961. It also gave a normalized growth (locus YDL132W, strain cdc53, stronger effect = lower value) of 0.942, a normalized growth (locus YDL214C, strain PRR2, stronger effect = lower value) of 0.966 and a normalized growth (locus YDR052C, strain DBF4, stronger effect = lower value) of 0.948. For the same molecule, the normalized growth (locus YDR054C, strain cdc34, stronger effect = lower value) was 0.943, the normalized growth (locus YDR226W, strain ADK1, stronger effect = lower value) was 0.956 and the normalized growth (locus YDR477W, strain SNF1, stronger effect = lower value) was 0.972. The normalized growth (locus YER123W, strain YCK3, stronger effect = lower value) was 0.954, the normalized growth (locus YER133W, strain GLC7, stronger effect = lower value) was 0.922 and the normalized growth (locus YFL009W, strain cdc4, stronger effect = lower value) was 0.936. For the same molecule, the normalized growth (locus YFL029C, strain CAK1, stronger effect = lower value) was 0.954, the normalized growth (locus YFR003C, strain YPI1, stronger effect = lower value) was 0.95 and the normalized growth (locus YFR019W, strain FAB1, stronger effect = lower value) was 0.966. For the same molecule, the normalized growth (locus YFR028C, strain CDC14, stronger effect = lower value) was 0.949, the normalized growth (locus YGR040W, strain KSS1, stronger effect = lower value) was 0.944 and the normalized growth (locus YGR052W, strain FMP48, stronger effect = lower value) was 0.93. For the same molecule, the normalized growth (locus YGR092W, strain DBF2, stronger effect = lower value) was 0.912, the normalized growth (locus YHR079C, strain IRE1, stronger effect = lower value) was 0.775 and the normalized growth (locus YHR082C, strain KSP1, stronger effect = lower value) was 1.1. It also gave a normalized growth (locus YHR205W, strain SCH9, stronger effect = lower value) of 1, a normalized growth (locus YIL147C, strain SLN1, stronger effect = lower value) of 0.947 and a normalized growth (locus YJL095W, strain BCK1, stronger effect = lower value) of 0.782. It also gave a normalized growth (locus YJL128C, strain PBS2, stronger effect = lower value) of 0.969, a normalized growth (locus YJL157C, strain FAR1, stronger effect = lower value) of 0.962 and a normalized growth (locus YJR016C, strain ILV3, stronger effect = lower value) of 0.955. It also gave a normalized growth (locus YJR066W, strain TOR1 (second series), stronger effect = lower value) of 0.964, a normalized growth (locus YJR066W, strain TOR1, stronger effect = lower value) of 1.08 and a normalized growth (locus YKL048C, strain ELM1, stronger effect = lower value) of 0.922. For the same molecule, the normalized growth (locus YKL067W, strain YNK1, stronger effect = lower value) was 0.955, the normalized growth (locus YKL101W, strain HSL1, stronger effect = lower value) was 0.958 and the normalized growth (locus YKL193C, strain SDS22, stronger effect = lower value) was 0.949. The normalized growth (locus YKL203C, strain TOR2, stronger effect = lower value) was 1.03, the normalized growth (locus YLR113W, strain HOG1, stronger effect = lower value) was 0.748 (active) and the normalized growth (locus YLR133W, strain CKI1, stronger effect = lower value) was 0.968. The normalized growth (locus YLR403W, strain SFP1, stronger effect = lower value) was 0.975, the normalized growth (locus YML070W, strain DAK1, stronger effect = lower value) was 0.961 and the normalized growth (locus YMR001C, strain CDC5, stronger effect = lower value) was 0.953. For the same molecule, the normalized growth (locus YMR205C, strain PFK2 (second series), stronger effect = lower value) was 0.975, the normalized growth (locus YMR277W, strain FCP1, stronger effect = lower value) was 0.949 and the normalized growth (locus YNL006W, strain LST8, stronger effect = lower value) was 0.955. It also gave a normalized growth (locus YNL020C, strain ARK1, stronger effect = lower value) of 0.969, a normalized growth (locus YNL161W, strain CBK1, stronger effect = lower value) of 0.94 and a normalized growth (locus YNL183C, strain NPR1, stronger effect = lower value) of 0.863. The normalized growth (locus YNL207W, strain RIO2, stronger effect = lower value) was 0.95, the normalized growth (locus YNL222W, strain SSU72, stronger effect = lower value) was 0.966 and the normalized growth (locus YNL307C, strain MCK1 (second series), stronger effect = lower value) was 0.986. It also gave a normalized growth (locus YOL078W, strain AVO1, stronger effect = lower value) of 0.946, a normalized growth (locus YOL136C, strain PFK27, stronger effect = lower value) of 0.969 and a normalized growth (locus YOR061W, strain CKA2, stronger effect = lower value) of 0.95. The normalized growth (locus YOR119C, strain RIO1, stronger effect = lower value) was 0.961, the normalized growth (locus YOR231W, strain MKK1, stronger effect = lower value) was 0.797 and the normalized growth (locus YOR329C, strain SCD5, stronger effect = lower value) was 0.947. It also gave a normalized growth (locus YPL031C, strain PHO85, stronger effect = lower value) of 0.948, a normalized growth (locus YPL153C, strain RAD53, stronger effect = lower value) of 0.938 and a normalized growth (locus YPL204W, strain HRR25, stronger effect = lower value) of 0.956. For the same molecule, the normalized growth (locus YPL209C, strain IPL1, stronger effect = lower value) was 0.954, the normalized growth (locus YPL256C, strain CLN2, stronger effect = lower value) was 0.781 (active) and the normalized growth (locus YPR025C, strain CCL1, stronger effect = lower value) was 0.942. For the same molecule, the normalized growth (locus YPR106W, strain ISR1, stronger effect = lower value) was 0.942, the normalized growth (locus YPR111W, strain DBF20, stronger effect = lower value) was 0.953 and the normalized growth (strain NNK1, stronger effect = lower value) was 0.969. It also gave a normalized growth (strain TSCII, stronger effect = lower value) of 0.943.
